Source: the supplement of paper PMC12067093, “Discovery and optimisation of a covalent ligand for TRIM25 and its application to targeted protein ubiquitination” (Chemical Science, 2025)
Targets with the largest changes are over-represented here; the source holds about 21,000 in all.
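Also: competitive chemoproteomic profiling in live THP-1 cells with an iodoacetamide desthiobiotin (IA-DTB) probe, comparing probe-labelled peptide intensities in compound-treated cells against DMSO-treated controls.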

These targets were tested with CC1Cc2ccccc2N1C(=O)C1CCCN(C1)C(=O)CCl (mixture of isomers) [TRIM25 ligand 11 (diastereomer mixture)] (assay: probe-labelled cysteine peptide fold change vs DMSO (competition) (log2 fold change); higher = less target engagement (more negative = stronger competition)). Conditions: 10 µM; THP-1; incubation time: 4 h.
In the case of “MAP4K2_Q12851_302_ASDPHLGTPSPEDCELETYDMFPDTIHSR (UniProt Q12851)”, the “probe-labelled cysteine peptide fold change” value is reported as -0.0289.
With “NAA25_Q14CX7_339_SQGCNDEYK (UniProt Q14CX7)” the “probe-labelled cysteine peptide fold change” value was 0.0881.
In the case of “MAP4_P27816_635_CSLPAEEDSVLEK (UniProt P27816)”, the “probe-labelled cysteine peptide fold change” value is reported as -0.069.
With “NAA10_P41227_17+21_NARPEDLMNMQHCNLLCLPENYQMK (UniProt P41227)” the “probe-labelled cysteine peptide fold change” value was -0.0777.
“MDN1_Q9NU22_4604_HLFFSQSCSLLVR (UniProt Q9NU22)” was tested, and the “probe-labelled cysteine peptide fold change” value was 0.142.
In the case of “METTL5_Q9NRN9_107+110_NAEEFELTNIDMVQCDVCLLSNR (UniProt Q9NRN9)”, the “probe-labelled cysteine peptide fold change” value is reported as -0.067.
For “MATR3_P43243_821_NTHCSSLPHYQK (UniProt P43243)”, the “probe-labelled cysteine peptide fold change” value was 0.121.
In the case of “MRPL45_Q9BRJ2_151_DIFIEAHLCLNNSDHDR (UniProt Q9BRJ2)”, the “probe-labelled cysteine peptide fold change” value is reported as -0.648.
“LSS_P48449_484_LCDAVAVLLNMR (UniProt P48449)” was tested, and the “probe-labelled cysteine peptide fold change” value was -0.0996.
With “NCAPG_Q9BPX3_177_DDECPVVNAYATLIENDSNPEVR (UniProt Q9BPX3)” the “probe-labelled cysteine peptide fold change” value was -0.316.
With “MDN1_Q9NU22_1400_TTICQVFAALANQK (UniProt Q9NU22)” the “probe-labelled cysteine peptide fold change” value was 0.156.
For “MOCS3_O95396_193_YLVNDACVLAGRPLVSASALR (UniProt O95396)”, the “probe-labelled cysteine peptide fold change” value was -0.0913.
In the case of “MACF1_Q9UPN3_5309_DCDVQGLEHDMEEINAR (UniProt Q9UPN3)”, the “probe-labelled cysteine peptide fold change” value is reported as 0.136.
For “NAPA_P54920_212+215_AALCHFCIDMLNAK (UniProt P54920)”, the “probe-labelled cysteine peptide fold change” value was -0.0124.
In the case of “MGMT_P16455_145_GNPVPILIPCHR (UniProt P16455)”, the “probe-labelled cysteine peptide fold change” value is reported as -0.499.
For “NCAPH_Q15003_114_FTNTQITEHYSTCIK (UniProt Q15003)”, the “probe-labelled cysteine peptide fold change” value was 0.199.
With “MSTO1_Q9BUK6_232_LHFYVEECDYLQGFQILCDLHDGFSGVGAK (UniProt Q9BUK6)” the “probe-labelled cysteine peptide fold change” value was 0.183.
With “MYADM_Q96S97_279_SRDVSCSR (UniProt Q96S97)” the “probe-labelled cysteine peptide fold change” value was 1.04.
With “MBIP_Q9NS73_243_DCGNQAVEER (UniProt Q9NS73)” the “probe-labelled cysteine peptide fold change” value was -0.0155.
For “MRPS24_Q96EL2_103_FMWGTFPGCLADQLVLK (UniProt Q96EL2)”, the “probe-labelled cysteine peptide fold change” value was 0.183.
For “MYO9B_Q13459_1169_HIQSCK (UniProt Q13459)”, the “probe-labelled cysteine peptide fold change” value was -0.0237.
For “MTREX_P42285_983_LEIDEETYLSSFKPHLMDVVYTWATGATFAHICK (UniProt P42285)”, the “probe-labelled cysteine peptide fold change” value was 0.115.
For “MYO1G_B0I1T2_618_LDENHCR (UniProt B0I1T2)”, the “probe-labelled cysteine peptide fold change” value was 0.054.
With “NCAPG2_Q86XI2_776_NRECLLSAPR (UniProt Q86XI2)” the “probe-labelled cysteine peptide fold change” value was -0.0525.
With “MRC2_Q9UBG0_213_EDGHLWCATTQDYGKDER (UniProt Q9UBG0)” the “probe-labelled cysteine peptide fold change” value was -0.0873.
With “MATR3_P43243_230_CRDDSFFGETSHNYHK (UniProt P43243)” the “probe-labelled cysteine peptide fold change” value was 0.0188.
“MORC3_Q14149_717_QCHMFTDQIK (UniProt Q14149)” was tested, and the “probe-labelled cysteine peptide fold change” value was -0.0943.
“MRPS34_P82930_93_SWLWQHDEPCYWR (UniProt P82930)” was tested, and the “probe-labelled cysteine peptide fold change” value was 0.0173.
In the case of “MCM3AP_O60318_439_SESTDSLGGLSPSEVTAIQCK (UniProt O60318)”, the “probe-labelled cysteine peptide fold change” value is reported as -0.0427.
For “MATR3_P43243_296_GYPHLCSICDLPVHSNK (UniProt P43243)”, the “probe-labelled cysteine peptide fold change” value was -0.0503.
For “MFSD2A_Q8NA29_44_KQQLSVCNK (UniProt Q8NA29)”, the “probe-labelled cysteine peptide fold change” value was -0.207.
“MICAL2_O94851_1059_PHFIHCK (UniProt O94851)” was tested, and the “probe-labelled cysteine peptide fold change” value was 0.00568.
